Bioassay records (PubChem BioAssay)
TDP-43 yeast inh – inhibitors of TDP-43 toxicity in yeast. TDP-43 expressing yeast growth rescue, BacTiter-Glo, 24 h. Potency, µM (titrated, usually from 46.1 µM), for the others: top-dose growth rescue (activation), usual class: activators. 410,000 compounds, 1.8% hits. AID 652104; further: % of control where 0% means no effect; nearly all actives have a fitted effect of over 50% in size
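In this qHTS, compounds that restore growth of yeast expressing TDP-43 appear as activators. Cells (OD600=0.02, galactose medium, raffinose-pregrown) are incubated with compound 24 hr at 30 deg C and growth is quantified by BacTiter-Glo.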
aSyn yeast inh – alpha-synuclein toxicity inhibition in yeast; Yeast expressing alpha-synuclein, growth rescue, BacTiter-Glo, 24 h; Potency, µM (series often up to 46.1 µM), for the others: at the top dose growth rescue (activation), most hits filed as activators; 370,000 compounds, 0.14% hits; AID 652106; further: % of control where 0% means no effect; nearly all actives have a fitted effect of over 65% in size
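Screening used galactose-induced yeast with toxic alpha-synuclein levels, exposed to compound for 24 hr at 30 deg C. Cell growth, read with BacTiter-Glo luminescence, gave the measured signal.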
Abeta yeast res – A-beta toxicity reversal in yeast; yeast expressing A-beta42, growth rescue, OD600, 48 h; response scale: 0% DMSO, 100% iron-clioquinol control; Potency, µM (top dose mostly 46.1 µM), actives largely listed as activators; 410,000 compounds, 0.063% hits; AID 1347071; further: nearly all actives have a fitted effect of over 55% in size
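Yeast growth medium received pinned compounds, then yeast cells expressing toxic A-beta were added; plates incubated at 30 C for 48 hr. Growth read as absorbance at 600 nm, normalized to DMSO and equimolar FeCl3 plus clioquinol controls.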
FUS yeast rescue – FUS proteinopathy suppression in yeast | S. cerevisiae FUS-expressing, growth rescue, OD600, 24 h | Potency, µM (highest dose often 76.6 µM), hits mostly activators | 390,000 compounds, 0.24% hits | AID 1347120;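 further: plate controls were DMSO vehicle for no effect and reference control for full effect; nearly all actives have a fitted effect of over 55% in size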
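Yeast FUS proteinopathy model; galactose-induced FUS (2%), starting OD 0.005. Cpds in dilution series, 24hr, 30C, 99% humidity. Abs 600 nm growth. Pos ctrl CP55940 (top 92uM final); neg ctrl DMSO.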
Starred values were filed as active, the others as inactive; i = inactive; ? = inconclusive; · = no result shown; [ ] = dose if it differs, or a comment. Most compounds without a hit are left out; they make up all but 2.1% or so of the library. The call rests on the fitted dose curve; in most records, active means well fitted curve in the direction sought with a large enough effect; inconclusive means small, poorly fitted or top-dose-only effect, or another doubt; inactive means no such curve, though single readings can be large; an effect the other way counts as inactive or inconclusive. Potency means the concentration at half of the fitted maximal effect.

SMILES | TDP-43 yeast inh | aSyn yeast inh | Abeta yeast res | FUS yeast rescue
Cc1ccc(Cl)cc1-n1c(=O)cc(N2CC(C)OC(C)C2)[nH]c1=O (stereo unspecified) | -13.0% | -0.7% | i | i
Cc1ccc(C2=NN(Cc3nnc(-c4ccccc4)o3)C(=O)SC2)cc1 | 17.8µM* | 9.5% | i | ·
COc1ccc([N+](=O)[O-])c(C=CC(=O)c2ccccn2)c1 | 2.82µM* | 20µM* | i | i
Cc1cccc(Oc2c(C=O)c3ccccc3n2C)c1 | 17.8µM* | -4.8% | i | i
CCOc1cc(C2NN=C(c3ccccc3)S2)ccc1OCc1ccc(F)cc1 (stereo unspecified) | 14.1µM* | -4.6% | i | i
Cc1ccc(S(=O)(=O)N(CC(O)Cn2c3ccccc3c3ccccc32)c2cccc(C(=O)NCCO)c2)cc1 (stereo unspecified) | 13.3% | -5.0% | i | 20µM*
O=c1[nH][nH]c2c1[C@H](c1ccc(Cl)cc1)O[C@H](C1CCCC1)C2 | 17.8µM* | 0.7% | i | i
Cc1ccc(C(=O)c2cccc(N)c2)cc1C | 2.6% | 7.9% | i | i
CCOC(=O)c1nnc(-c2cccs2)nc1NC(C)C | 12.6µM* | 5.3% | i | i
CCOC(=O)c1nnc(-c2cccs2)nc1Oc1ccccc1C(=O)OC | -3.0% | 10.8% | i | i
Cc1cc(Nc2ncc(Cl)cc2Cl)n(-c2ccccn2)n1 | 0.0% | -11.5% | i | i
Cc1ccc(NC(=O)CNC(=O)c2ccco2)cc1Cl | -24.5% | 0.8% | i | i
O=C(CSc1nccn1Cc1ccc(F)cc1)Nc1nc2ccccc2s1 | ? | 20µM* | ? | i
CCCn1c2ccccc2c2cnn(CC(=O)NCCOC)c(=O)c21 | -2.4% | 3.55µM* | i | i
O=C1C=C(c2ccc(Oc3ccccc3)cc2)C[C@@H](c2ccc3c(c2)OCO3)C1 | 14.0% | -0.5% | i | i
CCCCCCCCn1cc(C(C)=O)c(=O)[nH]c1=O | 12.6µM* | 6.0% | i | i
CCOC(=O)N1CCc2c(sc3c2c(=O)n(Cc2ccccc2)c(=O)n3Cc2cccc(C)c2)C1 | 11.9% | -12.6% | i | i
O=C(O)CC1(CC(=O)Nc2ccc(Br)cc2)CCCCC1 | 11.2µM* | -40.8% | i | i
CCN(CC)c1ccc(-c2nn3c(-c4ccccc4Cl)nnc3s2)cc1 | · | · | · | 31.6µM*
O=C(Nc1ccccc1)c1cc(C2CCCN(C(=O)CCc3ccccc3)C2)on1 (stereo unspecified) | 17.8µM* | 0.5% | i | i
COc1ccccc1NC(=O)CSc1nnc(-c2ccccc2C)o1 | 20µM* | · | i | i
COc1ccc(CC(=O)Nc2cccc(-c3nnc(-c4ccco4)o3)c2)cc1 | 0.4% | -10.7% | i | i
COc1ccccc1NCC(=O)N/N=C/C=C/c1ccccc1 | 29.9% | 4.2% | i | i
Cc1ccc(N2CCN(C(=O)NCc3noc4ccc(C)cc34)CC2)c(C)c1 | 20µM* | · | i | ?
Cc1cc(C)cc(OCc2cc(=O)n3c(-c4ccccc4)csc3n2)c1 | 19.3% | · | i | i
SMILES | TDP-43 yeast inh | aSyn yeast inh | Abeta yeast res | FUS yeast rescue
COc1cccc(CN(C)S(=O)(=O)c2ccc3c(c2)OCCO3)c1 | ? | 18.2% | i | i
C[C@@]12C(=O)N(c3cccc(Cl)c3)C(=O)N1[C@H](c1ccc(Cl)cc1)[C@@H]1C(=O)N(C3CCCCC3)C(=O)[C@@H]12 | 26.4% | 12.7% | i | ?
NC(=O)COC(=O)c1cc(-c2cccs2)nn1-c1ccccc1 | 0.0% | -0.3% | i | i
O=C(COC(=O)c1cccc2ccccc12)NCC1CCCO1 (stereo unspecified) | 15.0% | -0.8% | i | i
Cc1c(C#N)c(NC(=O)C(C)C)n(Cc2ccccc2)c1C | 2.3% | 2.4% | i | i
COc1cccc(CNC(=O)c2cc3c(c(-c4cccc(-c5cccc(C#N)c5)c4)n2)[C@H](CCO)N(S(=O)C(C)(C)C)C3)c1 (stereo partly specified) | ? | -4.2% | i | 22.4µM*
COc1ccc(-c2nnc(SCC(=O)Nc3cc(F)ccc3C)o2)cc1 | 11.2µM* | 4.6% | ? | i
COc1ccc(C(C)(O)c2nc(-c3ccccc3)cs2)cc1 (stereo unspecified) | 8.91µM* | ? | ? | i
CCOC(=O)Cc1csc(NC(=O)/C=C/c2ccc(Br)o2)n1 | 1.5% | -7.4% | i | i
COc1ccc(C2=Nc3ccccc3N(C(=O)c3ccc4c(c3)OCO4)C2C(=O)NCc2ccccc2)cc1 (stereo unspecified) | ? | 7.1% | i | ?
Cc1cccc(NC(=O)c2cc(S(=O)(=O)N(C)c3ccc(F)cc3)ccc2Cl)n1 | 11.2µM* | -4.5% | i | i
CCN(C(=S)Nc1cccnc1)c1cccc2ccccc12 | 5.8% | 5.2% | i | i
CN1C(=O)/C(=C\c2ccncc2)SC1=Nc1ccccc1 | ? | -0.6% | i | i
Cc1cccc(NC(=O)C2C(c3ccccc3)C2(Cl)Cl)c1 (stereo unspecified) | 22.4µM* | -37.5% | i | i
COC(=O)c1sc(-c2ccc(C(C)(C)C)cc2)cc1NC(=O)c1ccccc1C(=O)O | 23.9% | -89.8% | i | i
CCC(C)NC(=O)C(Cc1ccccc1)NS(=O)(=O)c1cccc2nsnc12 (stereo unspecified) | ? | -9.0% | i | i
Cc1oc(C)c2c(=O)ccc3c(c12)OC(N)=C(C#N)C3c1ccccc1 (stereo unspecified) | -19.3% | 11.2% | i | i
NC(=O)CSc1ncc2c(n1)-c1ccccc1N(Cc1ccc(F)cc1)S2(=O)=O | 0.0% | · | i | i
CCCOC(=O)c1cccc(Nc2nc(C(=O)OCC)nc3ccccc23)c1 | 22.4µM* | · | i | i
CN(C)/C=C(/C(=O)c1ccc(Cl)cc1Cl)S(=O)(=O)c1ccccc1 | 1.3% | 0.2% | i | i
Cc1onc(-c2ccccc2Cl)c1C(=O)Nc1ccc(Cl)cn1 | ? | 14.6% | i | i
CC1(Cc2cccc(C(F)(F)F)c2)C(=O)Nc2c(Cl)ccc(Cl)c21 (stereo unspecified) | -17.3% | -26.4% | i | i
Cc1cccc(NC(=O)c2nc(S(C)(=O)=O)ncc2Cl)c1 | 20µM* | · | i | i
COc1ccc(CCNC(=O)CN2CCOc3ccccc32)cc1OC | 13.3% | 2.8% | i | i
O=C(c1ccccc1)c1ccc(N2CCN(C(=O)c3ccc(F)cc3F)CC2)c(F)c1 | 22.4µM* | 6.0% | i | ?
SMILES | TDP-43 yeast inh | aSyn yeast inh | Abeta yeast res | FUS yeast rescue
COc1cc(Nc2cccc(-c3ccccc3)n2)cc(OC)c1OC | 31.6µM* | 4.6% | i | i
O=c1cc(-c2c(O)c3ccccc3n(Cc3ccccc3)c2=O)[nH][nH]1 | -3.4% | 2.9% | i | ?
O=C(OCc1c(F)cccc1Cl)c1cc([N+](=O)[O-])ccc1N1CCOCC1 | 5.6% | 10.9% | ? | i
O=C(Nc1cccc2ccccc12)/C(Cl)=C/c1ccccc1 | 15.8µM* | -9.2% | i | i
Cc1ccc(Sc2ccc(NC(=O)CCl)cc2)cc1C | ? | -35.0% | i | i
CC1CCN(C2=NC(=O)/C(=C/c3cccc(O)c3)S2)CC1 | 14.3% | 5.2% | i | i
Cc1ccccc1-c1cc2nc(NCc3ccccc3)n(C)c(=O)c2s1 | ? | ? | i | 28.2µM*
